These results are taken from PubChem BioAssay (NCATS).

Where “and” joins values, the source holds several entries; their conditions need not be identical. Identical values can stand only once. Records with an inconclusive call do not appear. Entries that show only a call come without a potency. Calls of active or inactive are those of the source. Calls follow the shape of the dose curve; as a rule, active = well fitted inhibition curve with a large enough effect; inconclusive = small, poorly fitted or top-dose-only effect; inactive = no such curve, though single readings can be large or run the other way.
Potency is read from the fitted curve at half-maximal effect.

The nature of the assay: Confirmatory screen NINDS Rhodamine qHTS for Zika virus inhibitors (AID 1347161). Also: nearly all actives have a fitted effect of over 60% in size. The note with it: purified enzyme assay, Rhodamine110 substrate fluorescence, 15 min; series mostly up to 114 µM. The text has this:
Avindra Nath, Ph.D., National Institute of Neurological Disorders and Stroke (NINDS), Bethesda, MD
Radhakrishnan Padmanabhan, Ph.D., Georgetown University (GU), Washington D.C.
Zika Virus causes congenital defects, including microcephaly and is associated with Guillain-Barre syndrome, eningoencephalitis and myelitis in infected adult. […] Using a target-based approach, we hope to establish a screening paradigm to uncover novel, cell-active NS2B-NS3 protease (Zika Virus) specific inhibitors from NCATS' collection of small molecules using qHTS.
Four assay panel was created to identify potential Zika Virus inhibitors. Namely, (1) GU unlinked NS2B-NS3 AMC tagged protease qHTS, (2) GU unlinked NS2B-NS3 Rhodamine tagged protease qHTS, (3) NINDS linked NS2B-NS3 AMC tagged protease qHTS, (4) NINDS linked NS2B-NS3 Rhodamine tagged protease qHTS. Active compounds were re-acquired and re-screened to confirm inhibition. Inhibitors were further screened against various confirmatory and counterscreens in dose response format.
Early Translation Branch (ETB)
National Center for Advancing Translational Sciences (NCATS), Rockville, MD
National Institute of Health (NIH), Bethesda, Maryland
For the linked assay, Nath lab (NINDS) provided the purified linked NS2B-NS3 protease which is consists of hydrophilic domain of NS2B linked to the NS3 protease domain by a flexible (-[…]-) linker. Control compound aprotinin is obtained from Thermo Scientific (#78432; Waltham, Massachusetts). Rhodamine110 substrate ([N-Cbz]-Nle-Lys-Arg-Arg-Rhod110-Arg-Arg-Lys-Nle-[N-Cbz]) was purchased from either Genscript or Bachem.
1536-well Protease (Rhodamine110 Substrate) Assay:
Briefly, 3 microL of enzyme (25 nM final concentration), in assay buffer (10 mM Tris-HCl pH 8.0 with 0.01% Tween 20) were dispensed into a 1,536-well solid-bottom black plate (Greiner Bio One, Monroe, NC). Twenty-three nL of compounds (final concentration range 7.28 nM to 114 microM) or control Aprotinin (final concentration range 3.47 nM to 114 microM) were transferred via Wako Pin-tool (Wako Automation, Richmond, VA). Samples were incubated (room temperature, protected from light) for 15 minutes followed by a 1 microL Rhodamine110 substrate addition (1.5 microM final concentration). Plates were then immediately read on a ViewLux High-throughput CCD imager (PerkinElmer, Waltham, MA) equipped with FITC fluorescence optics (480(20) nm excitation, 540(25) nm emission), then incubated (room temperature, protected from light) for 15 minutes (~15% conversion). The change in fluorescence intensity over the 15-minute reaction period was normalized against no-inhibitor and no-enzyme controls and the resulting percent inhibition data were fitted to a 4-parameter Hill equation. Aprotinin was used as intraplate control.
On the technique in general: Quantitative high-throughput screening tests each substance at several concentrations.
For the molecule `Cc1ccc(C(=O)Nc2cccc(C(F)(F)F)c2)cc1-c1ccc2nc(NCCN3CCOCC3)ncc2c1`, the Potency result was “inactive”.
As for `O=c1c2ccccc2nc2n1CCc1c-2[nH]c2ccccc12`, the figure is 62.2 µM (active).
Consider `CCN(CC)CCCCNc1ncc2cc(-c3cc(OC)cc(OC)c3)c(NC(=O)NC(C)(C)C)nc2n1`, for which the Potency result was “inactive”.
Regarding `CC(C)c1ccccc1Cc1cc(C(=O)Nc2ccc(S(=O)(=O)c3ccccc3C(C)(C)C)cc2)c(O)c(O)c1O`, the Potency is 90.3 µM (active).
Consider `Cc1c(C)n(Cc2ccc(-c3ccccc3C(=O)O)cc2)c2ccc(C(=O)N[C@@H](C)c3ccc([N+](=O)[O-])cc3)cc12`, for which the Potency was 3.12 µM (active).
The same measure for `CCc1c2c(nc3ccc(O)cc13)-c1cc3c(c(=O)n1C2)COC(=O)[C@]3(O)CC`: “inactive”; for `CCOC(=O)C1=C(C)NC2=C(C(=O)CC(C)(C)C2)C1c1ccc(-c2ccccc2)cc1` (centres undefined): “inactive”.
As for `N#Cc1c(O)c2c(-c3ccc(-c4ccccc4O)cc3)csc2[nH]c1=O`, the figure is 2.2 µM (active) and 2.48 µM (active); as for `CN1CCC(CNc2ccc3ncc(-c4cccc(OC(F)(F)F)c4)n3n2)CC1`, “inactive”.
As for `Cc1cc(N2CCOCC2)cc2[nH]c(-c3c(NC[C@@H](O)c4cccc(Cl)c4)cc[nH]c3=O)nc12`, the figure is 44 µM (active); as for `O=C(O)Cn1nnc(-c2cc(N3CCC(Oc4cc(F)ccc4Br)CC3)no2)n1`, 35 µM (active).
As for `CCS(=O)(=O)c1cccc(-c2cc(C(=O)NC3CCN(C)CC3)c(C)c3[nH]c4ncc(C)cc4c23)c1`, the Potency entry was “inactive”.
The same measure for `Cc1cc(CN2CCN(c3c(Br)cnc4nc(-c5ccc(N6CCN(C)CC6)cc5)[nH]c34)CC2)no1`: “inactive”.
As for `COc1cc(C(=O)NS(=O)(=O)c2ccccc2C)ccc1Cc1cn(C)c2ccc(NC(=O)OC3CCCC3)cc12`, the figure is 1.56 µM (active); as for `CCN1CCN(Cc2ccc(-c3cc4c(N[C@H](C)c5ccccc5)ncnc4[nH]3)cc2)CC1`, “inactive”; as for `COc1cc2c(cc1-c1c(C)noc1C)ncc1[nH]c(=O)n([C@H](C)c3ccccn3)c12`, “inactive”.
`CCn1cc(-c2ccnc3[nH]c(-c4cccc(CN(C)C)c4)cc23)c(-c2ccc(NC(=O)N(C)C)cc2)n1`: the Potency result was “inactive”.
As to `O=C(Nc1cc(C(F)(F)F)cc(C(F)(F)F)c1)c1cc(Cl)ccc1O`, the Potency was 7.84 µM (active).
For the molecule `O=C(O)C1(Cc2cccc(Nc3nccs3)n2)CCC(Oc2cccc(Cl)c2F)CC1` (centres undefined), the Potency is 3.5 µM (active).
